The values that follow come from ChEMBL document CHEMBL3988442, “University of Dundee, Small-Polar-MMV Screening Library” (2021).

For some of these results: Results with a measured potency or affinity are listed apart.

Holding throughout (set-up): scale not given: direction of the effect not stated beside the values
In test [1] the target is Protein translocase subunit SecA (Escherichia coli (strain K12)) (UniProt P10408). Description: Assay to Identify E. coli SecA ATPase Inhibitors. Type of test: functional. As to conditions: 30 µM.
Protein translocase subunit SecA (Escherichia coli (strain K12)), sequence (P10408 whole entry): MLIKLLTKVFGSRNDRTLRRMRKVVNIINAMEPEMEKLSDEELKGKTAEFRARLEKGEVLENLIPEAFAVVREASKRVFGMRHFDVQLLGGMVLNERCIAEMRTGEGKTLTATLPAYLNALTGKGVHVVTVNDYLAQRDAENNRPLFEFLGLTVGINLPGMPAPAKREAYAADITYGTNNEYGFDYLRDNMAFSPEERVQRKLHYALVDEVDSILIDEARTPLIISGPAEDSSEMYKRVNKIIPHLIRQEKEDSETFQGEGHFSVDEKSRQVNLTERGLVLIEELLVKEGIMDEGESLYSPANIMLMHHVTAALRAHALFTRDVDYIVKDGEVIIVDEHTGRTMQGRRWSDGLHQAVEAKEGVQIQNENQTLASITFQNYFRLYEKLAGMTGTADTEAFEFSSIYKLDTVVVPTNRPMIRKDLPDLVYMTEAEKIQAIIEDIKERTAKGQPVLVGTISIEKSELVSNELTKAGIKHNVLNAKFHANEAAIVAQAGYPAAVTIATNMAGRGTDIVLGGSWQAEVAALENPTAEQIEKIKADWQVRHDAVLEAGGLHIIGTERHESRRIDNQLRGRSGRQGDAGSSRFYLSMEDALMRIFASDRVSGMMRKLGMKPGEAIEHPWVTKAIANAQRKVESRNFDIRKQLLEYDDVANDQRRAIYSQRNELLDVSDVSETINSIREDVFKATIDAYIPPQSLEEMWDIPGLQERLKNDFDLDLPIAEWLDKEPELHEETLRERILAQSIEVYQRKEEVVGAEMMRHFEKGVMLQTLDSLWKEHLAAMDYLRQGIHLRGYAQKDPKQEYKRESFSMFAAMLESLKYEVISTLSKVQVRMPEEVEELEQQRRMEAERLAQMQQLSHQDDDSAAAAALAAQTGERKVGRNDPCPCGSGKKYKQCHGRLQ
Test [2] deals with T1, Ubiquitin-activating enzyme e1, putative (Leishmania donovani (strain BPK282A1)) (UniProt E9BSI1).
T1 sequence (whole entry): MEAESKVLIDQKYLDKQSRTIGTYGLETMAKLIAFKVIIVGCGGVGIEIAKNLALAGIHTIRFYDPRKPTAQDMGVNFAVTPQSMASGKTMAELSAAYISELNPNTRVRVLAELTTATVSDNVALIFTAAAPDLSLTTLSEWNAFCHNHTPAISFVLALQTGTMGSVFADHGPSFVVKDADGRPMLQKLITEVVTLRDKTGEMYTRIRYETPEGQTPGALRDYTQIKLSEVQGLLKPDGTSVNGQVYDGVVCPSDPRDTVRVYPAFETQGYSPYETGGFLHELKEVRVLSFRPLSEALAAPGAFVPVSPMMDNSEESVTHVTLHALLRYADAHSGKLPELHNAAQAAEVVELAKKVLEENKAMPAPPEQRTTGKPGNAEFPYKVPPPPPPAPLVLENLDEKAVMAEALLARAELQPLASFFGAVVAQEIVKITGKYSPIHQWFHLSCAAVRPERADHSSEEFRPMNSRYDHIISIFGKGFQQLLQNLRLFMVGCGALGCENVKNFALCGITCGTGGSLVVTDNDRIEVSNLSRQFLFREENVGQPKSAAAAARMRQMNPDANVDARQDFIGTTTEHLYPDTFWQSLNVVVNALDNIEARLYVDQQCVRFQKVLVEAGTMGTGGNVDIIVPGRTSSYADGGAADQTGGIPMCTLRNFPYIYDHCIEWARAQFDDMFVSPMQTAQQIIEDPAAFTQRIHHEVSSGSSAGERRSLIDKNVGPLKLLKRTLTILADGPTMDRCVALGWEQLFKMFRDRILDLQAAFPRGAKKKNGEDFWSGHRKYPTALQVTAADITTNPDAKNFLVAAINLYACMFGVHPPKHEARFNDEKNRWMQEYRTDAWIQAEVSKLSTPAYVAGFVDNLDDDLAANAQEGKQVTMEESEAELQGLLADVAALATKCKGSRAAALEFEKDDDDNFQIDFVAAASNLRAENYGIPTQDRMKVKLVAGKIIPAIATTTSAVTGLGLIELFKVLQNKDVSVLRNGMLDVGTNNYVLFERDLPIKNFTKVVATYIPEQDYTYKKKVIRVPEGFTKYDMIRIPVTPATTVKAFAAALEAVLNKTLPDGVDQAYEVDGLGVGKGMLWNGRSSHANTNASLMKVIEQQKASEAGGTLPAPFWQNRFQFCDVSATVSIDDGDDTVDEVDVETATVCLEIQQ
Description: Leishmania donovani Ubiquitin Activating Enzyme (LdE1). The class given is functional. The settings on record: 30 µM.

The target of test [3] is AMP-activated protein kinase, AMPK (Homo sapiens) (UniProt P54646+O43741+P54619+Q9UGJ0+Q9Y478+Q13131+Q9UGI9). The test is described as follows: AMP-dependent Kinase enzyme assay. An in vitro enzyme assay that detects ADP turnover that is directly proportional to AMPK activity. This uses naive AMPK that is activated during the assay with MK-8722. Type of test: functional. As to conditions: 30 µM.

Test [4] has as its target Sialic acid-binding Ig-like lectin 9 (Homo sapiens) (UniProt Q9Y336). Description: Hs-Siglec9 ALPHAscreen SOP 20170721. The settings on record: 10 µM.
A further test deals with Trypanosoma cruzi. Description: Trypanosoma cruzi phosphomannomutase and mannose-1-phosphate guanylyltransferase assay. The class given is functional. As to conditions: 10 µM.
The target in test [5] is T2, Arginase-2, mitochondrial (Homo sapiens) (UniProt P78540).
T2 sequence (whole entry): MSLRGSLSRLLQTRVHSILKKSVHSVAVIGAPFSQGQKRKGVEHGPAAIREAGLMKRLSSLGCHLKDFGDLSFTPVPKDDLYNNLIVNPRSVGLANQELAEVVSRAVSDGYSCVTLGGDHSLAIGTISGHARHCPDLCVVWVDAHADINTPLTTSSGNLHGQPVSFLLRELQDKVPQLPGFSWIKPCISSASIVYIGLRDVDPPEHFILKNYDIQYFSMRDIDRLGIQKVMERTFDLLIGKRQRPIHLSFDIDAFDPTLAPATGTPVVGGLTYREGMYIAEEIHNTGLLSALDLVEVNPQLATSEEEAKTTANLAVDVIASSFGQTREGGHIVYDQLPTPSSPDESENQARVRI
The test is described as follows: in vitro enzyme assay to detect the production of urea directly proportional to the activity of Arginase II. Note: in the data most compounds retested in dose-response had high values. The class given is functional. As to conditions: 33.3 µM.

The target of test [6] is T3, Proteasome subunit beta (Trypanosoma cruzi) (UniProt O96673).
T3 sequence (whole entry): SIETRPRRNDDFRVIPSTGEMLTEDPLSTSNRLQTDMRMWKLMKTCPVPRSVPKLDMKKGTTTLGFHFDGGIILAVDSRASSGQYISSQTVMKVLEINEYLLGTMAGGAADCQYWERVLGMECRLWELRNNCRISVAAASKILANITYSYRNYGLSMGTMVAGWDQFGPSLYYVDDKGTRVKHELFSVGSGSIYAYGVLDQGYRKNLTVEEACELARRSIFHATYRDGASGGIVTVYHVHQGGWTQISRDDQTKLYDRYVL
The test is described as follows: Trypanosoma cruzi proteasome chymotrypsin-like activity (TcProtChymo) assay. Note: in the data most compounds retested in dose-response had high values. The class given is functional. As to conditions: 9.37 µM.

The species entered for a further test is Homo sapiens. Description: To identify inhibition of the IFN signalling (Jak-Stat) pathway via expression of an eGFP reporter gene under the control of an IFN-stimulated response element (ISRE) containing MxA promoter. Type of test: functional. As to conditions: 30 µM.
Test [7] concerns the target T4, Tyrosyl-tRNA synthetase, putative (Trypanosoma cruzi (strain CL Brener)) (UniProt Q4DSP6).
T4 sequence (whole entry): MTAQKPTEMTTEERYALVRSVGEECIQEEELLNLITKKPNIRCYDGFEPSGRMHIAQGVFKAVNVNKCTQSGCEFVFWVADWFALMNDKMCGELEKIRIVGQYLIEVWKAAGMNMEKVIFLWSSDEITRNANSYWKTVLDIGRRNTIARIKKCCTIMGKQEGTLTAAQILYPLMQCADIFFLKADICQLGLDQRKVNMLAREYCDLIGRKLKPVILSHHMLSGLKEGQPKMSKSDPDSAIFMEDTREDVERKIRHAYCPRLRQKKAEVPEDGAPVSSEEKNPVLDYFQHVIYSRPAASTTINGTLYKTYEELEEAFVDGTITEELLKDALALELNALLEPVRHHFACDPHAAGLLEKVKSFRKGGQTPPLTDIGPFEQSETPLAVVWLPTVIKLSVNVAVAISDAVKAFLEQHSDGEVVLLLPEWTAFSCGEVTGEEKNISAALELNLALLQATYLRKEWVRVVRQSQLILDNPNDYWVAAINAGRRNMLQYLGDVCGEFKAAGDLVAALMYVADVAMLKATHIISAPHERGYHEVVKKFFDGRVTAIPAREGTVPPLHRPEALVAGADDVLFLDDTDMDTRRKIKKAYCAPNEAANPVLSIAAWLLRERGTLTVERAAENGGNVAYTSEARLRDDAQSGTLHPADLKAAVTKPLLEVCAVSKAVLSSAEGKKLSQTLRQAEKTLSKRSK
Description: Trypanosoma cruzi tyrosyl tRNA synthetase (TcYRS) _High Tyrosine SOP. Note: in the data most compounds retested in dose-response had high values. As to conditions: 30 µM. The class given is functional.

In test [8] the target is T4, Tyrosyl-tRNA synthetase, putative (Trypanosoma cruzi (strain CL Brener)). The test is described as follows: Trypanosoma cruzi tyrosyl tRNA synthetase (TcYRS) SOP. Type of test: functional. The settings on record: 30 µM.
Test [9] addresses Chromo domain-containing protein 1 (Saccharomyces cerevisiae (strain ATCC 204508 / S288c) (Baker's yeast)) (UniProt P32657). The test is described as follows: ScCHD-1 Enzyme Inhibition Assay. Note: in the data most compounds retested in dose-response had high values. Type of test: functional. As to conditions: 30 µM.

Chromo domain-containing protein 1 (Saccharomyces cerevisiae (strain ATCC 204508 / S288c) (Baker's yeast)), sequence (P32657 whole entry, the tested form may be a part): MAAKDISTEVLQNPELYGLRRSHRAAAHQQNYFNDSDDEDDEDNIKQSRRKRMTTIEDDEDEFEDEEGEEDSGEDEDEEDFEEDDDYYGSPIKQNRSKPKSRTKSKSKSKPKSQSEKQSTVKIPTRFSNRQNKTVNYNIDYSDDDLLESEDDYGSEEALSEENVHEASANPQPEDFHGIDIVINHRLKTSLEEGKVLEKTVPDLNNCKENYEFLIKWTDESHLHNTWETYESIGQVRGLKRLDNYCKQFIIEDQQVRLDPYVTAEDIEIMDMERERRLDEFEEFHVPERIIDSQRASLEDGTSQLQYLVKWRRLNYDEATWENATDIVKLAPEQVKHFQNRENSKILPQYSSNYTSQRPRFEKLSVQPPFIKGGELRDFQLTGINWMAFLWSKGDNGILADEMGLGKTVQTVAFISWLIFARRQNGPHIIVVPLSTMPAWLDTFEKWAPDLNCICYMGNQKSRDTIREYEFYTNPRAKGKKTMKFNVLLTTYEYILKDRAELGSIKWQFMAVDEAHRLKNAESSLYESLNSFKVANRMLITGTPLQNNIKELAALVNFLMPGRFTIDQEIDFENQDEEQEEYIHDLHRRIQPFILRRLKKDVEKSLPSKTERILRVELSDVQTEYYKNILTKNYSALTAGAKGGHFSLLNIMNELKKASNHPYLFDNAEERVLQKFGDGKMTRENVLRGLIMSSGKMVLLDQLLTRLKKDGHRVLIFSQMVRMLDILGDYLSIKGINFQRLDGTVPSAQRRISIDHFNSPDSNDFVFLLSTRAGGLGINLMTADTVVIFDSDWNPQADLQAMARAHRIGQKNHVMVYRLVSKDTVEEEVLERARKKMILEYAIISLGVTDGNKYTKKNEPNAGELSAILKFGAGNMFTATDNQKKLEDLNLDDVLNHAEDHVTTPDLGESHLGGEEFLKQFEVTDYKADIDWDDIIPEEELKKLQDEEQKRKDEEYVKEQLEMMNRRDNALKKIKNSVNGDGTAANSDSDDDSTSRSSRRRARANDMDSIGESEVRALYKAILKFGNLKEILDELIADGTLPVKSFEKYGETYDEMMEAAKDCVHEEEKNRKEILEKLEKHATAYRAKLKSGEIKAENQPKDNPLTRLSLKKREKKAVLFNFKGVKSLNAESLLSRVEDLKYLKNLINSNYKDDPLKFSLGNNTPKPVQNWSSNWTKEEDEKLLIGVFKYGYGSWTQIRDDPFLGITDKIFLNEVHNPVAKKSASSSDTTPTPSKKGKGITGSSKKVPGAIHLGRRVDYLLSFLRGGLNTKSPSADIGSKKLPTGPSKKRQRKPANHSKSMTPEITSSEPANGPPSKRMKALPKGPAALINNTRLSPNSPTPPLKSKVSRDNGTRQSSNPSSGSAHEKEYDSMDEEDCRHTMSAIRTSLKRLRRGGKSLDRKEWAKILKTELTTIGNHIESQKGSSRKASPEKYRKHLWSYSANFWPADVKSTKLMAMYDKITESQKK
Sialic acid-binding Ig-like lectin 9 (Homo sapiens), sequence (Q9Y336 whole entry): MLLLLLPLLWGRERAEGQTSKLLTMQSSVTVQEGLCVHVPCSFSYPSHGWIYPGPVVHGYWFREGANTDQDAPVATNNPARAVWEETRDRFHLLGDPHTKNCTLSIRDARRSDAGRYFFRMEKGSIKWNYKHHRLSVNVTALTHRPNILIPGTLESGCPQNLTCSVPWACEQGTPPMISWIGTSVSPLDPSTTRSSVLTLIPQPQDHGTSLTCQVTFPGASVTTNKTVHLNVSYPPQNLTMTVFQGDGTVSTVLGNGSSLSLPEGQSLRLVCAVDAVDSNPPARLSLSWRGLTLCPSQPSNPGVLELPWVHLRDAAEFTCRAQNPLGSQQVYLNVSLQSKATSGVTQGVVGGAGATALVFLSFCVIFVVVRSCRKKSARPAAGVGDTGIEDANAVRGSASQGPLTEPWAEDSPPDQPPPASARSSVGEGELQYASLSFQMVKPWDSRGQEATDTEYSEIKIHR

Consider `O=C(CCc1ccc(=O)[nH]n1)N1CCCC(COc2ccc(F)cc2)C1` (stereo unspecified), for which the Percent Effect was -2.1% in test [1]; 1.39% in test [2]; -1.82% in test [3]; -3.84% in [4]; 1.85% in the test on Trypanosoma cruzi; 2.65% in test [5]. Moreover, the Percent Effect is 16.3% in test [6]; 5.9% in the test listed under Homo sapiens; 6.32% in test [7]; 12.8% in [8]; -1.89% in test [9].
Regarding `Cc1cc(C)n(CC2CCCN2C(=O)c2cc[nH]n2)n1` (stereo unspecified), the Percent Effect in test [1] was -7.68%; in test [2] it was 16.5%; in [3] it was -4.09%; in [4], -3.12%; in the test on Trypanosoma cruzi it was 0.923%; in test [5], 0.215%. Moreover, the Percent Effect in test [6] was 8.58%; in the test listed under Homo sapiens, -2.4%; in [7], 7.29%; in [8] it was 17.7%; in test [9] it was -34.4%.
`c1ccc2sc(CN3CCOC(Cn4cncn4)C3)nc2c1` (stereo unspecified): the Percent Effect in test [1] was -1.57%; in test [2] it was -8.11%; in test [3] it was -9.39%; in test [4], -1.81%; in the test with Trypanosoma cruzi, -6.51%; in [5], 0.401%. The Percent Effect in test [6] is -4.68%; in the test filed under Homo sapiens, 42.5%; in test [7], 1.48%; in test [8], -6.17%; in test [9], 4.42%.
Consider `Cc1ccc(N2CC3(CCN(C(=O)c4ccoc4)C3)C2)nn1`, for which the Percent Effect in test [1] was -2.51%; in [2], 15.6%; in test [3], 2.65%; in test [4], 11.4%; with Trypanosoma cruzi, 3.64%; in test [5] it was -143%. The Percent Effect in test [6] is 9.48%; in the test listed under Homo sapiens, 0.925%; in test [7], 5.38%; in test [8], 13.6%; in test [9] it was -5.33%.
Consider `CSc1ccc(C(CNC(=O)C2CC2)N2CCc3sccc3C2)cc1` (stereo unspecified), for which the Percent Effect was -3.4% in test [1]; 5.26% in test [2]; 1.69% in test [3]; -0.599% in test [4]; 0.876% in the test on Trypanosoma cruzi; -2.37% in test [5]. The Percent Effect in [6] amounted to 16%; in the test listed under Homo sapiens, 9.34%; in test [7], 8.51%; in test [8], 15.6%; in test [9] it was 4.76%.
In the case of `CCN1CCN(c2ncc(-c3cc(C)no3)c(-c3ccc(C)s3)n2)CC1`, the Percent Effect in [1] is -2.83%; in test [2] it was 4.05%; in test [3], 7.99%; in test [4], 2.04%; in the test on Trypanosoma cruzi, -5.34%; in [5] it was -4.41%. Also, the Percent Effect in [6] was 2.18%; in the test filed under Homo sapiens, -6.45%; in test [7], 6.45%; in test [8] it was 11.7%; in test [9], -15.6%.
For the compound `CC1=Nc2c(c(=O)[nH]n2C2CCOCC2)C(c2cccc(Br)c2)S1` (stereo unspecified), the Percent Effect in [1] is -5.02%; in test [2], 12%; in [3] it was -9.43%; in [4], -0.93%; in the test on Trypanosoma cruzi, 1.97%; in test [5] it was 82.6%. Moreover, the Percent Effect in test [6] is 14.1%; in the test listed under Homo sapiens, 30.4%; in [7] it was 9.52%; in test [8] it was 20.5%; in test [9] it was -11.4%.
As to `CN(C(=O)Cn1nc(-c2ccc(F)cc2)oc1=O)C1CCS(=O)(=O)C1` (stereo unspecified), the Percent Effect in [1] is 0.314%; in [2], 20.8%; in [3] it was -6.94%; in [4] it was 6.92%; in the test on Trypanosoma cruzi, 0.291%; in [5], 0%. Besides, the Percent Effect in test [6] is 19.3%; in the test listed under Homo sapiens, 13.6%; in test [7] it was 2.1%; in [8], 10.3%; in test [9], -6.7%.
For the compound `CN(C)C(=O)CN(C)C(=O)c1cnc(Cc2ccc(F)cc2)s1`, the Percent Effect is -5.52% in test [1]; 0% in [2]; -1.38% in [3]; -1.9% in [4]; -1.07% in the test on Trypanosoma cruzi; 3.12% in test [5]. Also, the Percent Effect in [6] was 17.8%; in the test filed under Homo sapiens it was -4.01%; in [7], 0.546%; in [8], 8.64%; in test [9], -7.08%.
As to `COc1ccc(CCN2CCc3c(nc(C4CC4)n3C)C2)cc1`, the Percent Effect in test [1] was -2.18%; in test [2], 18.2%; in [3], -12.2%; in [4] it was -0.11%; in the test with Trypanosoma cruzi it was -3.18%; in test [5], 0.356%. Also, the Percent Effect in test [6] was 9.12%; in the test listed under Homo sapiens, 18.2%; in test [7], 6.8%; in test [8] it was 2.44%; in [9] it was -7.4%.
As to `O=C(C1CCCc2[nH]ncc21)N1CCCC1` (stereo unspecified), the Percent Effect was -2.14% in [1]; -2.7% in [2]; 2.45% in [3]; -7.51% in test [4]; -0.0978% in the test with Trypanosoma cruzi; -1.24% in test [5]. In addition, the Percent Effect in test [6] is 5.92%; in the test filed under Homo sapiens, -17.4%; in test [7], -2.15%; in test [8], -6.17%; in test [9], -2.26%.
